We go through one sequence from article PMC7862700, “An all-to-all approach to the identification of sequence-specific readers for epigenetic DNA modifications on cytosine”.

Holding throughout (assay): DAPPL (digital affinity profiling via proximity ligation, sequencing); 10 mM Tris-HCl pH 7.5, 50 mM NaCl, 1 mM DTT, 4% glycerol, room temperature, 30 min; GST-TFs on glutathione beads, 16-mer random dsDNA library, 0.1% formaldehyde crosslink after washing; high values mean tight binding
Assay [1] concerns the target T1, FEV (Homo sapiens, UniProt Q99581 1-238).
T1 sequence: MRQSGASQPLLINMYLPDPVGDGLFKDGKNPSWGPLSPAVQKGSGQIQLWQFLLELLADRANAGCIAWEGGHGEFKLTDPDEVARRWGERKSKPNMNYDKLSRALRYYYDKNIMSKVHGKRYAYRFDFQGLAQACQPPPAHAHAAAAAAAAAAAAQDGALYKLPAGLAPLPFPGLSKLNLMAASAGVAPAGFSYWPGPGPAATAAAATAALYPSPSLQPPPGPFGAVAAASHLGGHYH
To be noted: protein: recombinant; tags: N-terminal GST; dsDNA, one strand shown. Put shortly: (§1)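 Pools of DNA-barcoded human transcription factors, expressed in yeast as GST fusions on glutathione beads and combined with a tag-only sample, were incubated with 200 nmole of a 16-mer random double-stranded DNA library. Incubation took 30 min at room temperature in Tris/NaCl/DTT/glycerol buffer and was followed by washing, 0.1% formaldehyde crosslinking, proximity ligation (BsaI/T4 ligase, 1 h, 37 °C), PCR amplification and sequencing on an Illumina NextSeq500. Binding signal is the ratio of a hexamer's read frequency for a factor to its frequency for the tag-only sample.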

In assay [2] the target is ETV5 (Homo sapiens, UniProt P41161 1-510). To be noted: protein: recombinant; tags: N-terminal GST; dsDNA, one strand shown. Put shortly: as §1
ETV5, sequence (P41161 whole entry): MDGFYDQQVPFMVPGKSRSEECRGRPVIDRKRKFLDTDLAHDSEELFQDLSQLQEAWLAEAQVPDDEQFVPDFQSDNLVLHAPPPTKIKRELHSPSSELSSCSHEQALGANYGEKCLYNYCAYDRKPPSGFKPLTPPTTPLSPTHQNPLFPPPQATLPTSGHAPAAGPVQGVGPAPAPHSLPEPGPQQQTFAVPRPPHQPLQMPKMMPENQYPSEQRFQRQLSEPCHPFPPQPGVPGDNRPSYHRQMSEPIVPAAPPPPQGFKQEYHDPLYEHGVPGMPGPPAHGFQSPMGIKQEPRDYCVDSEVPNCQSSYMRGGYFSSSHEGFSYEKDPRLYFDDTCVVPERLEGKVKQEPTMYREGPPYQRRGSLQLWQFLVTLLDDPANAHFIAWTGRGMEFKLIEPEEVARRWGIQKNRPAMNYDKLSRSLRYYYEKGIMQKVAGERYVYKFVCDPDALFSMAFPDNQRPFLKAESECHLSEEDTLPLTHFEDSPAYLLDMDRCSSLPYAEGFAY
Assay [3] deals with HSF1 (Homo sapiens, UniProt Q00613 1-529). To be noted: protein: recombinant; tags: N-terminal GST; chain copies: 3; dsDNA, one strand shown. In a few lines: as §1
HSF1, sequence (Q00613 whole entry): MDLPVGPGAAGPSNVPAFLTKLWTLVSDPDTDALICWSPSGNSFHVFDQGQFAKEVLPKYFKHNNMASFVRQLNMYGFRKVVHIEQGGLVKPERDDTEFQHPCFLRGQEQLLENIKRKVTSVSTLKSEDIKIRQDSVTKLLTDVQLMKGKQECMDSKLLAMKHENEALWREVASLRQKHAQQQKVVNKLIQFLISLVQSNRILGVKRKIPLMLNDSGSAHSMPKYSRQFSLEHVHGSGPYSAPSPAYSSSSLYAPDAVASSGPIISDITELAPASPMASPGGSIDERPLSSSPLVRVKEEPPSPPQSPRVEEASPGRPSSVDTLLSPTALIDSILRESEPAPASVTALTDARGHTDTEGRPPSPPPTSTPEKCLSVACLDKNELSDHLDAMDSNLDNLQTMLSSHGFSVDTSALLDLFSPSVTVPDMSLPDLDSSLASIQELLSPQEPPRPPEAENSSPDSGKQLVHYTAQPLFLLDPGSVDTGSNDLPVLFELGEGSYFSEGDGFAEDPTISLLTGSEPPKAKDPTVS
Assay [4] concerns the target T2, SPIC (Homo sapiens, UniProt Q8N5J4 1-248).
T2 sequence: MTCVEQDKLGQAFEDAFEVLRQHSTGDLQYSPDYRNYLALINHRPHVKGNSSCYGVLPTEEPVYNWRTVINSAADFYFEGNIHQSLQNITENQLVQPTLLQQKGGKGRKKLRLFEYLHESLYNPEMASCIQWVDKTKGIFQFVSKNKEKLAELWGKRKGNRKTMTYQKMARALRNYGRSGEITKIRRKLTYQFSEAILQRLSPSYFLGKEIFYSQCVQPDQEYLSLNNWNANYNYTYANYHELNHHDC
The conditions noted are these: protein: recombinant; tags: N-terminal GST; dsDNA, one strand shown. Put shortly:
as §1

Assay [5] deals with ELF4 (Homo sapiens, UniProt Q99607 1-663). To be noted: protein: recombinant; tags: N-terminal GST; dsDNA, one strand shown. In a few lines:
as §1

Assay [6] has as its target T3, ELK4 (Homo sapiens, UniProt P28324-2 1-405).
T3 sequence: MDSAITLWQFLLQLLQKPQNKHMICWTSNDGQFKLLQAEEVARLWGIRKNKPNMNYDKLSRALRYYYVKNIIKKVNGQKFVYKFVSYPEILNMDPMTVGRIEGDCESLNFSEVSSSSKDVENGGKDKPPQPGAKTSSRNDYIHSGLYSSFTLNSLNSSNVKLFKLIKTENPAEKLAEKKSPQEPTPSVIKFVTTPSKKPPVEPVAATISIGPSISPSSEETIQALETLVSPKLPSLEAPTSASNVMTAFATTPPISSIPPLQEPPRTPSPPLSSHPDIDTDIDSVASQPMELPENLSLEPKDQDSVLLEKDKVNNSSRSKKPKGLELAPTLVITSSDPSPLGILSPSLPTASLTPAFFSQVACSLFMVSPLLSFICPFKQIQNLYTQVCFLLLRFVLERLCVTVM
The conditions noted are these: protein: recombinant; tags: N-terminal GST; dsDNA, one strand shown. In a few lines:
as §1

Assay [7] deals with T4, ETV2 (Homo sapiens, UniProt O00321 1-342).
T4 sequence: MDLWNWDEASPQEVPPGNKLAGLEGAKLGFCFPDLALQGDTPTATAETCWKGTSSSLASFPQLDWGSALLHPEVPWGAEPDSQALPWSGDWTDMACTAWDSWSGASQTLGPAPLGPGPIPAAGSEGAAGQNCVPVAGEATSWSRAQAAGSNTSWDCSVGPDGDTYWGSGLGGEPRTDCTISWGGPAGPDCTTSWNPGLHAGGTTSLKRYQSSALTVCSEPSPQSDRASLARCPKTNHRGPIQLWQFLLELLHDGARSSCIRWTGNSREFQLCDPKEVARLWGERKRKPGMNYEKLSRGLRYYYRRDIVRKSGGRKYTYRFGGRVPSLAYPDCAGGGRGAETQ
The conditions noted are these: protein: recombinant; tags: N-terminal GST; dsDNA, one strand shown. In a few lines:
as §1

For assay [8], the target named is T5, ELF3 (Homo sapiens, UniProt P78545 1-371).
T5 sequence: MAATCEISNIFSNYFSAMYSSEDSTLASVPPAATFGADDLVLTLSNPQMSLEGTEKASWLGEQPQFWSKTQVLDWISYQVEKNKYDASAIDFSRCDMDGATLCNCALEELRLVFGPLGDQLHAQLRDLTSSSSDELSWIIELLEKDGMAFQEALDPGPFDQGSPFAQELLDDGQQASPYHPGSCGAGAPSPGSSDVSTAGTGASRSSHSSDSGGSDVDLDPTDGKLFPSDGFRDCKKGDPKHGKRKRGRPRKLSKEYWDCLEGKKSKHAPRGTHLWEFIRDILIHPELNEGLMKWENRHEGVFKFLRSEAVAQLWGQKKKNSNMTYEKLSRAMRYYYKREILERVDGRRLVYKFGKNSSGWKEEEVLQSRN
To be noted: protein: recombinant; tags: N-terminal GST; dsDNA, one strand shown. In a few lines:
as §1

Assay [9] deals with CRX (Homo sapiens, UniProt O43186 1-299). The conditions noted are these: protein: recombinant; tags: N-terminal GST; dsDNA, one strand shown. Put shortly: as §1
CRX, sequence (O43186 whole entry): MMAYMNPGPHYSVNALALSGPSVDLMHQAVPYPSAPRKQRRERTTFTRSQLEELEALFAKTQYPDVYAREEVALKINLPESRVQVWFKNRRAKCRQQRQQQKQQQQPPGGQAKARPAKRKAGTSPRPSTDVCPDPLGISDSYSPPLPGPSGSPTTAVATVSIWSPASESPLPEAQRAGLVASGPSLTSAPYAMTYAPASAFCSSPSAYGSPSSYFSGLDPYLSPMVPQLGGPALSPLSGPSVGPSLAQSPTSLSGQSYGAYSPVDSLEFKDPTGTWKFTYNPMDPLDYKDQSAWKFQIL
The target of assay [10] is ETV1 (Homo sapiens, UniProt P50549 1-477). To be noted: protein: recombinant; tags: N-terminal GST; dsDNA, one strand shown. In a few lines: as §1
ETV1, sequence (P50549 whole entry): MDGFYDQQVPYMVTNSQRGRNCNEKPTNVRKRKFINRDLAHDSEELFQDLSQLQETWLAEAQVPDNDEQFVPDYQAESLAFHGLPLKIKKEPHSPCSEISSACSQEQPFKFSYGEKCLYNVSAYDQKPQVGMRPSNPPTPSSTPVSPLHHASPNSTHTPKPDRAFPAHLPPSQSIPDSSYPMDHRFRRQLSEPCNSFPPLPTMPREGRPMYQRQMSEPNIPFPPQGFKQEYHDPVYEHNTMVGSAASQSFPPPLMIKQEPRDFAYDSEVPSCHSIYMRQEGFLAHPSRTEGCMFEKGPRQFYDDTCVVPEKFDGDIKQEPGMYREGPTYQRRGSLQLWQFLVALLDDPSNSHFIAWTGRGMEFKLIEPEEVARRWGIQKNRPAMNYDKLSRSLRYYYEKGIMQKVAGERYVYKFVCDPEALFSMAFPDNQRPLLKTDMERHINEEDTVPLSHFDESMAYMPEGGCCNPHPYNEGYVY
Assay [11] deals with T6, ERF (Homo sapiens, UniProt P50548 1-548).
T6 sequence: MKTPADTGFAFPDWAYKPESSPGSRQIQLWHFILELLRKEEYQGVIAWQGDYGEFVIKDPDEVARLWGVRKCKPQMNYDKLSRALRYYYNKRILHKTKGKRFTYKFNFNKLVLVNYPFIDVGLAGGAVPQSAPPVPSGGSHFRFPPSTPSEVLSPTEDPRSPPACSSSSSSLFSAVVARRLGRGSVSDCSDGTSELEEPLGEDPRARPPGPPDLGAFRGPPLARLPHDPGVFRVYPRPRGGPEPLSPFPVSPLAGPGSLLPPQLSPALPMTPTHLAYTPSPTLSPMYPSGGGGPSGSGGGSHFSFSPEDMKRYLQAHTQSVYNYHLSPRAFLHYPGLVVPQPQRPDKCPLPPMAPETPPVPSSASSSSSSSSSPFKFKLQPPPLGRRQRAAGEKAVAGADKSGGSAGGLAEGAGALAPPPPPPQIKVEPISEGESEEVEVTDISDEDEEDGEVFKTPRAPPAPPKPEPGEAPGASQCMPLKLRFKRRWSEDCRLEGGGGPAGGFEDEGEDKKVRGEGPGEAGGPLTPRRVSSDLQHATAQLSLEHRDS
To be noted: protein: recombinant; tags: N-terminal GST; dsDNA, one strand shown. In a few lines:
as §1

For assay [12], the target named is T7, ETV3L (Homo sapiens, UniProt Q6ZN32 1-361).
T7 sequence: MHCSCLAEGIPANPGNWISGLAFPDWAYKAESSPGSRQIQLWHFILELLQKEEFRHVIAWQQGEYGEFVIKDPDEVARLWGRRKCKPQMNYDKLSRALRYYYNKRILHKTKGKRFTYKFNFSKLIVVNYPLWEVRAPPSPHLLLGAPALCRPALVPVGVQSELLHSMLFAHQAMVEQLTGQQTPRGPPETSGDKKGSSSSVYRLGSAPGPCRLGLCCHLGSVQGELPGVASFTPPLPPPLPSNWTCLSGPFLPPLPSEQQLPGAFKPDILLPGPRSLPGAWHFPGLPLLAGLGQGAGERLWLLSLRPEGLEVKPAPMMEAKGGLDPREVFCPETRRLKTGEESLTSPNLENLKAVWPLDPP
The conditions noted are these: protein: recombinant; tags: N-terminal GST; dsDNA, one strand shown. Put shortly: as §1

In assay [13] the target is T8, ETS2 (Homo sapiens, UniProt P15036 1-469).
T8 sequence: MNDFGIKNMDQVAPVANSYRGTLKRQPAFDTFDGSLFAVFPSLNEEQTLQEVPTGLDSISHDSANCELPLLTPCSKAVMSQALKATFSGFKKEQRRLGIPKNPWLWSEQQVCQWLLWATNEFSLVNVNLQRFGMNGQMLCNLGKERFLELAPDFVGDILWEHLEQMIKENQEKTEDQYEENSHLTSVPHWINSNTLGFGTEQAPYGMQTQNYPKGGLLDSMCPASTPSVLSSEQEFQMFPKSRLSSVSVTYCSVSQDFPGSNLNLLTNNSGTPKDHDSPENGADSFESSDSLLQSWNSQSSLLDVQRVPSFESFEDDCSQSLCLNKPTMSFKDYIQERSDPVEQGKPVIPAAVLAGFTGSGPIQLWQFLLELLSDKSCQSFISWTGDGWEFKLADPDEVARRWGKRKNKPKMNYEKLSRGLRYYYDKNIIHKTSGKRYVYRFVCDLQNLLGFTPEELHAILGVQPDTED
The conditions noted are these: protein: recombinant; tags: N-terminal GST; dsDNA, one strand shown. In a few lines: as §1

Assay [14] deals with T9, SPDEF (Homo sapiens, UniProt O95238 1-335).
T9 sequence: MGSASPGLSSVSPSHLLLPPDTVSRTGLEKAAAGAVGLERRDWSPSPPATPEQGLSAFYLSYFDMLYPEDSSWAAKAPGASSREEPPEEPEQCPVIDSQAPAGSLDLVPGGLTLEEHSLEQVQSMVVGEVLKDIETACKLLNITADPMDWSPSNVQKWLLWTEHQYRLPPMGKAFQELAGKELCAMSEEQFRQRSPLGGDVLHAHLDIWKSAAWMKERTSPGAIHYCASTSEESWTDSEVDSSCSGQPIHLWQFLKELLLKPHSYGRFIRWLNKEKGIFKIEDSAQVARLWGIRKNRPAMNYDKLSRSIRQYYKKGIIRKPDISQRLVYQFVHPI
To be noted: protein: recombinant; tags: N-terminal GST; dsDNA, one strand shown. In a few lines: as §1

For assay [15], the target named is T10, ETV7 (Homo sapiens, UniProt Q9Y603 1-341).
T10 sequence: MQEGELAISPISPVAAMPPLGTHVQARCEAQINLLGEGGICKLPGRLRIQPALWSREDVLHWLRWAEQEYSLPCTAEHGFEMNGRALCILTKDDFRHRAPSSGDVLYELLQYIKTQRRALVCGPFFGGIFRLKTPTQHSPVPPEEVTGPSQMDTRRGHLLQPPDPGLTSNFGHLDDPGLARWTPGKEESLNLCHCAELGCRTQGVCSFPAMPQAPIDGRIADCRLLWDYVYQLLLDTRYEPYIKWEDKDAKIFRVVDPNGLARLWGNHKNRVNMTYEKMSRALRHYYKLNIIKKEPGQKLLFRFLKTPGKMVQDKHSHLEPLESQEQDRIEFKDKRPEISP
The conditions noted are these: protein: recombinant; tags: N-terminal GST; dsDNA, one strand shown. Put shortly:
as §1

The target in assay [16] is T11, ELF5 (Homo sapiens, UniProt Q9UKW6-2 1-255).
T11 sequence: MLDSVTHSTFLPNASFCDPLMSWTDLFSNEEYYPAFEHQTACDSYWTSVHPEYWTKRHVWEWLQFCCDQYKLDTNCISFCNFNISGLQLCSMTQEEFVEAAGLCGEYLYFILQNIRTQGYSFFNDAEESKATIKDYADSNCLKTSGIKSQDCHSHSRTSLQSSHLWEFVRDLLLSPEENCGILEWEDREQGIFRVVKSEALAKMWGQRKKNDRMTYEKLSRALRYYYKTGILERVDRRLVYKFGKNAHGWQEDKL
To be noted: protein: recombinant; tags: N-terminal GST; dsDNA, one strand shown. In a few lines:
as §1

For assay [17], the target named is T12, ETV3 (Homo sapiens, UniProt P41162-2 1-143).
T12 sequence: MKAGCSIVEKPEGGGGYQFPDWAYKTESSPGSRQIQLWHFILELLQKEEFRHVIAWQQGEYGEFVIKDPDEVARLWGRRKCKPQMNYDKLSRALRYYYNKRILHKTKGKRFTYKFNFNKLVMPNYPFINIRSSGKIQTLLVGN
The conditions noted are these: protein: recombinant; tags: N-terminal GST; dsDNA, one strand shown. In a few lines: as §1

The target in assay [18] is ETV6 (Homo sapiens, UniProt P41212 1-452). To be noted: protein: recombinant; tags: N-terminal GST; dsDNA, one strand shown. Put shortly:
as §1

ETV6, sequence (P41212 whole entry): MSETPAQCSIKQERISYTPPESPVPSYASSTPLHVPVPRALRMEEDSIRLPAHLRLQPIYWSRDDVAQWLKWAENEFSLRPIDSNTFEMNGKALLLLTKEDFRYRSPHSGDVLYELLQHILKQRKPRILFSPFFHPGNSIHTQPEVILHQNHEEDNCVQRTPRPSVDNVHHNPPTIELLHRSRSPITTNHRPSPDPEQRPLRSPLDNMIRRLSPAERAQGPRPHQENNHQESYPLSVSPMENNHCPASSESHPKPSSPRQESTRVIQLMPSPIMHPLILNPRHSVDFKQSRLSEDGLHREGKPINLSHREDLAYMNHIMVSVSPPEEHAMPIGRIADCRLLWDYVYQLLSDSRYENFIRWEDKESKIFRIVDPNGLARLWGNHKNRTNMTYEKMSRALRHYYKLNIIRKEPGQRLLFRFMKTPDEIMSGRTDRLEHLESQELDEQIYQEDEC
ELF4, sequence (Q99607 whole entry): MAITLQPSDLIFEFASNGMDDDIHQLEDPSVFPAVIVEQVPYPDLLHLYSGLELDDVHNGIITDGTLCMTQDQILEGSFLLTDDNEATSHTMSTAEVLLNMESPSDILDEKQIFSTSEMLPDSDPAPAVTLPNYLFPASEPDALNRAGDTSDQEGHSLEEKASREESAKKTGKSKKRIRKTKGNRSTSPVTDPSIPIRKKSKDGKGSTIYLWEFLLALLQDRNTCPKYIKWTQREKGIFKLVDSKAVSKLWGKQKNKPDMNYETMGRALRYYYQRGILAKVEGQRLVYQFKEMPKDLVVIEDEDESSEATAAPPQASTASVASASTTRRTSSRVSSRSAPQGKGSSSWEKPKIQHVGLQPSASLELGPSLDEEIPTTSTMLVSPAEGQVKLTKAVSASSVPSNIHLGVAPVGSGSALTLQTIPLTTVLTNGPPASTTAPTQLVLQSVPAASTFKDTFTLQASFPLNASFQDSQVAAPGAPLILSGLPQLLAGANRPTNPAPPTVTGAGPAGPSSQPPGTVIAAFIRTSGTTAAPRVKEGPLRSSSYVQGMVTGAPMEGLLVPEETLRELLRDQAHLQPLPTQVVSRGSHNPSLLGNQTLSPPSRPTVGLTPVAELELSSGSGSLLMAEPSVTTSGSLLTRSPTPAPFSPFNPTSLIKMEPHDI

Turning to GAATGT, the binding signal is 1.07 fold enrichment (6-mer frequency, TF over GST control) in assay [1]; 1.07 fold enrichment (6-mer frequency, TF over GST control) in assay [2]; 1.88 fold enrichment (6-mer frequency, TF over GST control) in [3]; 1.11 fold enrichment (6-mer frequency, TF over GST control) in [4]; 1.07 fold enrichment (6-mer frequency, TF over GST control) in assay [5]; 1.07 fold enrichment (6-mer frequency, TF over GST control) in assay [6]. Besides, the binding signal is 1.03 fold enrichment (6-mer frequency, TF over GST control) in assay [7]; 1.2 fold enrichment (6-mer frequency, TF over GST control) in assay [8]; 1.02 fold enrichment (6-mer frequency, TF over GST control) in assay [9]; 1.03 fold enrichment (6-mer frequency, TF over GST control) in assay [10]; 1.04 fold enrichment (6-mer frequency, TF over GST control) in [11]; 1.1 fold enrichment (6-mer frequency, TF over GST control) in assay [12]. The binding signal in assay [13] was 1.06 fold enrichment (6-mer frequency, TF over GST control); in assay [14], 1.16 fold enrichment (6-mer frequency, TF over GST control); in assay [15] it was 1.13 fold enrichment (6-mer frequency, TF over GST control); in assay [16], 1.08 fold enrichment (6-mer frequency, TF over GST control); in assay [17] it was 1.12 fold enrichment (6-mer frequency, TF over GST control); in assay [18], 1.03 fold enrichment (6-mer frequency, TF over GST control).
